# The full ranking holds about 33,000 sequences; the median of “E-score (dimensionless, -0.5 to 0.5)” is about -0.058, and the highest 2% start at about 0.35. This is one part of a sample in which the highest values are shown more often than they occur.
# Tested on: MvaT
# Assay: PBM 8-mer E-score (mean of HK and ME arrays) (E-score (dimensionless, -0.5 to 0.5)); higher = stronger relative binding preference
# Description: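 Protein binding microarray: GST-tagged full-length MvaT (P. aeruginosa PAO1) bound to two universal double-stranded 60-mer arrays (ME and HK), each with a constant 25-mer primer and a variable 35-mer region covering all 8-mers. The 8-mer E-score (rank-based, range -0.5 to 0.5, >0.45 = specific binding) is the mean of the two arrays.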
row,Sequence,PBM 8-mer E-score
1,GATATTCC,0.229
2,CTTCCCCC,-0.176
3,AGAACTTG,0.214
4,CAGTTAAC,0.221
5,GTTAAATA,0.396
6,ATTAAACC,0.249
7,GTATAATA,0.416
8,CAACGGCG,-0.221
9,AATAACGA,0.326
10,CCTAACCA,-0.103
11,AACCAGGC,-0.183
12,AGAATAAA,0.255
13,TCGTTAAA,0.156
14,AACATGTT,0.295
15,AGTCCCGC,-0.186
16,CTTGGACA,-0.17
17,CGAGCTTC,-0.313
18,GCTATGGA,-0.0686
19,ATTAGCAC,0.0511
20,CCAGGCAC,-0.347
21,ATTATAAT,0.468
22,CGGTAAAC,0.0615
23,CAGAAAGA,0.0379
24,ATTCAACG,0.0307
25,ATATACGC,0.291

row,Sequence,PBM 8-mer E-score
1,CAATAATG,0.322
2,AACCACTC,0.00691
3,GACCATAA,-0.0261
4,ATAATGTC,0.337
5,AATATAGT,0.398
6,CCTGATGC,-0.163
7,ATGTTGGA,0.125
8,CACTTGTA,0.139
9,ATCTATTA,0.301
10,AATCAATT,0.246
11,AAATTAAC,0.27
12,CTTTGAAA,0.141
13,AACCTCCA,-0.115
14,AAGAATTA,0.295
15,GATTTAGC,0.024
16,ACTTAGAG,0.106
17,AAATTGTA,0.267
18,CATTTTTA,0.242
19,GAGACATC,-0.0544
20,ACGATTAT,0.245
21,ATCTATAC,0.138
22,GCTCAAAC,0.0144
23,CGATACGC,-0.172
24,ACAATTAA,0.347
25,GTCTGAGA,-0.139

row,Sequence,PBM 8-mer E-score
1,GCAGGCGC,-0.28
2,AATTATTC,0.352
3,AATTTTAA,0.321
4,CAGACAAA,0.0494
5,ATTGGAGC,-0.00417
6,GGATTAAA,0.232
7,CTGCTGTC,-0.222
8,TCGAATCA,-0.0287
9,ACTATAAC,0.334
10,CATTACAA,0.166
11,CGCCTACG,-0.307
12,CTTCAACA,0.0315
13,CGCGCTTC,-0.107
14,TCCCAACA,0.111
15,ATATCGAG,0.208
16,GCCGTCAC,-0.163
17,GGTATACA,0.201
18,AACTATTA,0.399
19,TAACATAA,0.303
20,ATAATACC,0.333
21,TAAAGTAA,0.365
22,AGCTCGGA,-0.141
23,TATATGCA,0.412
24,ATACATAT,0.394
25,AAAACATT,0.225

row,Sequence,PBM 8-mer E-score
1,ATTTATAA,0.459
2,ACACGTGT,-0.0859
3,AAAACTTT,0.354
4,ACTATACA,0.241
5,TCTATAAA,0.103
6,AAATGTAA,0.373
7,AACTACGG,0.0587
8,AAGTTTAC,0.157
9,ACTATAAT,0.436
10,AGTAGACA,-0.00875
11,GTAACTGA,0.199
12,GGTATGAC,-0.144
13,GCGTGTAC,-0.107
14,TCATGTAA,0.119
15,ACATATTA,0.44
16,ACAAGGTA,-0.0731
17,CAATAAAG,0.252
18,TATTGTAA,0.379
19,CAAATATG,0.264
20,CCTTATAA,0.338
21,ATAAACAT,0.342
22,TATACATA,0.389
23,GAGTTAGC,-0.00613
24,CGGAGAGA,-0.145
25,CGATTATA,0.292

row,Sequence,PBM 8-mer E-score
1,GTGATATA,0.247
2,GTATCTTA,0.194
3,GCTAATGA,-0.138
4,TATTACAA,0.351
5,CCCTCACA,-0.151
6,CTTTATAA,0.344
7,CAAATGTA,0.0762
8,GTTATTTA,0.395
9,GCTTAATA,0.352
10,CGTATACA,0.17
11,CATAATGG,0.178
12,AATAAAGT,0.372
13,ATAGTATG,0.21
14,AACTCTGC,0.143
15,ATTATAAC,0.415
16,GGGCCGAC,-0.267
17,AAAACATA,0.354
18,ATAATCTC,0.337
19,ACAATTAC,0.319
20,AGAAATAA,0.37
21,AATATTCG,0.326
22,CAAATAAC,0.341
23,GAGGGTGC,-0.16
24,CAATAATA,0.418
25,CTATAACC,0.155

row,Sequence,PBM 8-mer E-score
1,AAACATAA,0.371
2,TCAAGTGA,-0.00408
3,AATGTAAC,0.267
4,AATATAGG,0.288
5,CATATAGA,0.187
6,ATGTTGGG,0.105
7,CGGTAAGC,-0.0976
8,TAGTCACA,0.0578
9,ATACAAAT,0.35
10,CCAATTAA,0.306
11,AAATAATA,0.428
12,GCTATTAC,0.121
13,AACTAGTT,0.392
14,TTAATAAA,0.432
15,CAAGCCTG,-0.209
16,TGCTATAA,0.285
17,CAGGATGG,-0.189
18,AAGATTGG,0.154
19,CATAATAC,0.327
20,AATACTAC,0.271
21,AATTAAGG,0.37
22,CAGTATAA,0.267
23,CGGTGCTA,-0.21
24,ATATTATA,0.477
25,CTTATTGC,0.178

row,Sequence,PBM 8-mer E-score
1,GTATACTA,0.373
2,GAAATATC,0.227
3,GTGCAAAC,0.0651
4,CAACCCGC,-0.00327
5,AACATACT,0.207
6,CGTTATAG,0.2
7,ACTAATAA,0.399
8,ATTAAAGG,0.156
9,AGAGGTCA,-0.266
10,ACAATCAA,0.21
11,AGCTAAGA,-0.0322
12,ATAAAATG,0.249
13,ACTGGAAT,0.118
14,GATTACAA,0.188
15,CCAATCGG,-0.128
16,AAATTCAA,0.226
17,ACTAGGCT,-0.105
18,ACTCAGTA,0.118
19,CAAGCAGG,-0.0598
20,CATACATA,0.277
21,CAGGAGAG,-0.196
22,AATAATCC,0.26

# From the supplement of paper PMC4466236
